# Screens from PubChem BioAssay.
# hgDAF12 agonist: agonists of H. glycines DAF-12 nuclear receptor; activation, % at 6.8 µM; HEK293 GAL4-hgDAF12 UAS-luciferase reporter, agonist luminescence; normalized to butyrate control; 1.8% of 370,000 active;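 active = activation above a cutoff set at the mean of all screened compounds plus 3 SD, cut at about 10% in these data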
# DAX1 inh-1: NR0B1 (DAX1) inhibition; P51843; HEK293 Gal4-DAX1 luciferase reporter, luminescence; inhibition, % at 6.75 µM; 0.99% of 340,000 active; AID 504766;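 active = inhibition above the mean over all tested compounds plus 3 SD, cut at about 4.2% in these data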;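 note: inhibition shows as a rise in luminescence from relieved DAX1 repression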
# ssDAF-12 act: activates DAF-12 receptor from parasite S. stercoralis | HEK293 ssDAF-12/GRIP1 lit1-tk-luc reporter, luminescence; % of 3 µM dafachronic acid response | activation, % at 6.8 µM | 1% of 370,000 active | AID 652126;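 active = activation above the mean over all tested compounds plus 3 SD, cut at about 0.9% in these data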
# hcDAF12 agonist: activators of H. contortus DAF-12 nuclear receptor | HEK293 hcDAF-12 lit1-tk-luc reporter, luminescence; 0% DMSO, 100% Δ7-dafachronic acid | activation, % at 6.8 µM | 1.4% of 370,000 active | AID 652067;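 active = activation above the mean of all tested compounds plus 3 SD, cut at about 5.5% in these data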
# DAX1 inh-2: inhibitors of DAX1 repression of SF-1 activated StAR promoter. AID 652010. HEK293T StAR-luciferase reporter, SF-1/DAX-1 repression relief. 1.1% of 370,000 active. inhibition, % at 6.8 µM;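 active = inhibition above the mean over all tested compounds plus 3 SD, cut at about 3.6% in these data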;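 note: higher inhibition means more luminescence from relief of DAX-1 repression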
# DAX1 inh confirm: NR0B1 (human) inhibition, confirmation | shares compounds with DAX1 inh-2 | HEK293T StAR-promoter luciferase reporter, SF-1/DAX-1 repression | inhibition, % at 6.8 µM | 87% of 2,400 active;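 active = inhibition above the average of every tested compound plus 3 SD, cut at about 3.8% in these data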;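 note: active compounds raise luminescence by relieving repression of the StAR reporter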
# Target sequence (P51843 whole entry, looked up): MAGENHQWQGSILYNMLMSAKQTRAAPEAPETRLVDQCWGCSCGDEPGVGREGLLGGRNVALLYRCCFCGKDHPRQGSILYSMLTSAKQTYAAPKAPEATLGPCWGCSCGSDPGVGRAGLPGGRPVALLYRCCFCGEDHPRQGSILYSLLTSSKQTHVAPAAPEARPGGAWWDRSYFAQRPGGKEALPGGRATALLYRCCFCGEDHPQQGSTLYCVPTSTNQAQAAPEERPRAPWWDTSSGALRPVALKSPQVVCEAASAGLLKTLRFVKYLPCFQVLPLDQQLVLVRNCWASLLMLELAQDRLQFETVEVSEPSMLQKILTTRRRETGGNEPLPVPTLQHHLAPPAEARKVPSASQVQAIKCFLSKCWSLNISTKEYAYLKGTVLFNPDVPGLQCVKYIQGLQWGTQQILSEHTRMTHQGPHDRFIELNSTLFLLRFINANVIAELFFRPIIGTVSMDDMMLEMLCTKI
# SF1 AF2mut Luc: nonselective inhibitor or artifact in SF-1 mutant DAX1 counter-screen | shares compounds with DAX1 inh-2 | HEK293 StAR-luciferase, SF-1 AF2 mutant, luminescence | inhibition, % at 6.8 µM | 78% of 2,400 active | AID 652136;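 active = inhibition above the mean of all tested compounds plus 3 SD, cut at about 3% in these data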
# A number is an active result; 0 = inactive; - = not tested or not shown. In the library only some 4.1% were active in any assay of this set; here they are far more common.
SMILES,hgDAF12 agonist,DAX1 inh-1,ssDAF-12 act,hcDAF12 agonist,DAX1 inh-2,DAX1 inh confirm,SF1 AF2mut Luc
O=c1[nH]c2cc(Br)c(Br)nc2[nH]1,0,-,0,0,0,-,-
COc1cc(NC(=O)c2ccc(N3CC4CC(C3)c3cccc(=O)n3C4)c(NC(=O)c3ccncc3)c2)cc(OC)c1OC (stereo not drawn),0,0,0,0,0,-,-
Cc1ccc(S(=O)(=O)N2CCN(C(=O)Cn3cnc4c3c(=O)n(C)c(=O)n4C)CC2)cc1C,0,0,0,0,5.0,0,0
Cc1[nH]c2ccccc2c1C(=O)c1c(N)[nH]c(C(=O)c2ccccc2)c1-c1ccc(Cl)cc1,0,-,0,0,0,-,-
CCOc1ccc(N2C(=O)CC(N3CCN(c4ccc([N+](=O)[O-])cc4)CC3)C2=O)cc1 (stereo not drawn),0,0,0,0,0,-,-
CC(=O)c1ccc(-c2[nH]c3ccccc3c2CCN2C(=O)c3ccccc3C2=O)cc1,0,0,0,0,0,-,-
COc1ccccc1NC(=O)Nc1ccc2c(c1)CCC2,0,0,0,0,8.1,6.3,4.9
Cc1nc(-c2cccc(NC(=O)c3ccco3)c2)cs1,0,0,0,0,4.7,0,0
O=C(CCNS(=O)(=O)c1ccc(Br)cc1)NCc1ccco1,0,0,0,0,0,-,-
Cc1ccc2oc(C(=O)NCCCN3CCOCC3)c(C)c2c1,11.4,0,0,0,6.6,8.9,7.6
COc1ccc2oc(C(=O)Nc3nnc(C)s3)c(C)c2c1,11,0,0,0,10,16,5.9
Cc1cc(C)c(S(=O)(=O)N2C[C@H]3CON(C)[C@H]3C[C@H]2c2ccc(-n3ccnc3)cc2)c(C)c1,0,-,0,0,0,-,-
Cc1ccnc(NC(=O)c2cccc(S(=O)(=O)N3CCOCC3)c2)c1,11,0,0,0,6.1,4.7,0
C/C(Cc1ccccc1)=N\NC(=O)c1ccccn1,12,0,0,0,8.5,0,0
CC(Sc1ccccc1F)C(=O)Nc1ccc2c(c1)OCCO2 (stereo not drawn),0,0,0.9,0,4.9,6.5,4.0
COc1ccccc1Nc1nccc(N(C)C)c1C#N,0,0,0,0,0,-,-
Cc1nc2cc(NC(=O)Nc3nccs3)ccc2n1C,11,0,0,0,4.6,15,8.5
COc1cc2cc(C(=O)NC(C)c3cccc4ccccc34)c(N)nc2cc1OC (stereo not drawn),0,-,0,0,5.1,0,0
COc1ccc(/C=N/NC(C)(C)C)c(OC)c1,0,0,0,0,0,-,-
Cc1nnc(NC(=O)c2cc3ccccc3o2)s1,0,0,0,0,0,-,-
CCOc1ncccc1C(=O)NCC(c1ccccc1)N(C)C (stereo not drawn),0,0,0,0,5.1,8.1,4.0
CCOC(=O)C1=CC[C@@H](c2ccccc2)N(S(=O)(=O)c2ccc(C)cc2)[C@H]1C#N,0,-,0,0,0,-,-
COc1ccccc1C(O)Cc1nc2ccccc2n1C (stereo not drawn),0,0,0,0,0,-,-
COc1ccc(-c2cc3nc4n(c(=O)c3s2)CCC4)cc1,0,0,0,0,6.6,7.3,0
N#CCC1(O)C(=O)Nc2ccccc21 (stereo not drawn),0,-,0,0,0,-,-
SMILES,hgDAF12 agonist,DAX1 inh-1,ssDAF-12 act,hcDAF12 agonist,DAX1 inh-2,DAX1 inh confirm,SF1 AF2mut Luc
COc1ccc(/C=N/Nc2nncc3ccccc23)cc1,17,0,1.9,11,6.4,14,0
O=C(NNC(=O)c1ccccc1O)c1cc2ccccc2o1,0,0,1.1,0,5.6,3.8,4.0
CCCCC[C@@H](C)N1C[C@H](COCc2ccccc2)Oc2cc(N3CCC[C@@H]3COC)ccc2S1(=O)=O,0,-,0,0,5.1,5.7,4.3
COc1ccc(Cc2c(-c3ccc(C#N)cc3)nc3c4ccccc4ccn23)c(C)c1,0,-,0,0,0,-,-
O=C(Nc1cccc(O)c1)c1noc2c1CCc1ccccc1-2,0,0,0,6.3,7.0,16,6.3
Cc1cc(C)cc(C(=O)OCCCN(C)C2CN(Cc3cn(Cc4ccc([N+](=O)[O-])cc4)nn3)S(=O)(=O)C2)c1 (stereo not drawn),0,-,0,0,0,-,-
CCC[C@H]1[C@@H](OC(=O)NCc2ccc(OC)cc2)CC[C@@]23CCCN2C(=O)CCC[C@@H]13,0,-,0,0,-,-,-
O=C(N/N=C/c1ccncc1)C1C2CCCCCCC21 (stereo not drawn),0,0,0,0,0,-,-
CCC1CN(C(=O)N2CCC(C(=O)NCc3ccco3)CC2)c2cc(C)ccc2O1 (stereo not drawn),0,0,0,0,0,-,-
Cc1cccc(CCN(C(=O)c2csnn2)C(C(=O)NC2CCCC2)c2ccco2)c1 (stereo not drawn),0,0,0,0,0,-,-
COc1ccccc1C(=O)NC(=O)CSc1nnnn1C,0,0,0,0,0,-,-
CC1=C(C(=O)Nc2cc(C(=O)N3CCC(C)CC3)ccc2C)SCCO1,0,0,0,0,0,-,-
Cc1ccnc(NC(=O)CNC(=O)c2ccccc2Br)c1,0,0,0,0,5.0,7.0,3.7
CCN(CC(=O)Nc1ccc2c(c1)OCCO2)C(=O)c1ccc(Cl)cc1Cl,11,0,0,0,6.0,7.5,5.9
CC(=O)c1cccc(NC(=O)c2cc(-c3ccco3)on2)c1,0,0,0,0,0,-,-
O=C(Nc1ccc2c(c1)OCCO2)c1ccccc1F,11.1,0,0,5.7,4.8,13.9,6.2
O=C(NCC1COc2ccccc2O1)c1ccc(-n2cncn2)c([N+](=O)[O-])c1 (stereo not drawn),0,0,0,0,0,-,-
O=C(Nc1ccc(C(=O)N2CCCCC2)cc1)C1=CSCCO1,0,0,0,0,6.2,4.7,0
CC(C)[C@@H](C)/C=C/[C@@H](C)[C@H]1CC[C@@H]2[C@]1(C)CCC1[C@]23C=C[C@]2(C[C@@H](O)CC[C@]12C)N(c1cnccn1)O3 (stereo partly drawn),0,-,0,0,4.6,0,0
O=C(c1ccccc1)C1C(=O)c2ccccc2C1=O,0,0,0,0,0,-,-
Cc1c(C(=O)NCCCN2CCCCC2)oc2ccc3c(c12)C(O)CC1(CCCCC1)O3 (stereo not drawn),0,0,0,0,5.7,0,0
COc1ccc2nc(-n3c(O)c(C4=c5ccccc5=NC4=O)[nH]c3=S)sc2c1,0,0,0,0,0,-,-
Cc1nnc(NC(=O)c2nc(S(=O)(=O)Cc3ccccc3)ncc2Cl)s1,0,0,0,0,5.6,0,0
CC1=C(C(=O)Nc2ccccn2)C(c2ccc(Cl)cc2)NC(=S)N1 (stereo not drawn),0,0,0,0,0,-,-
Cc1ccc(C)c(OCc2cc(C(=O)N3C[C@@H](C)O[C@@H](C)C3)no2)c1,0,0,0,0,4.6,4.8,4.2
COc1ccc(NC(=O)c2ccccc2NC(=O)C2CC=CCC2C(=O)O)cc1 (stereo not drawn),11.7,0,0,0,5.6,4.0,3.4
